Screening data (PubChem)
The list is not random: actives were taken first. Their share in the collection is about 7.5%.
SMN2 splice enh – increases expression of the SMN2 splice variant; HEK293 SMN2-luciferase splicing reporter, luminescence, 30-36 h; AID 1458; Potency, µM (doses to about 46.1 µM), for inactives: top-dose activity change, positive = activation, hits mostly activators; 2.8% of 210,000 active; further: % of control where 0% means no effect; nearly all actives have a fitted effect of over 55% in size
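qHTS luciferase splicing reporter: luminescence rises when SMN2 exon 7 is included in transfected HEK293 cells. Compound exposure lasted 30-36 h at 37C, with 4.5 mM final sodium butyrate as control, followed by a ONE-Glo read.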
NPC1 promoter act – NPC1 promoter activation; Huh7 NPC1 promoter luciferase reporter, 24 h; Potency, µM (doses to about 9.22 µM), for inactives: top-dose activation, most hits filed as activators; 2.4% of 320,000 active; AID 485313; further: % of control where 0% means no effect; nearly all actives have a fitted effect of over 60% in size
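Luciferase expression driven by the NPC1 promoter was measured in stably transfected Huh7 cells after a 24 h compound incubation, using a luciferase reagent and a luminescence read.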
Rab9 prom act – activates the Rab9 promoter | Huh7 Rab9 promoter-luciferase reporter, luminescence, 24 h | Potency, µM (top dose mostly 9.22 µM), inactives show at the top dose activation, negative = inhibition, most hits filed as activators | 2.8% of 320,000 active; further: % of control where 0% means no effect; nearly all actives have a fitted effect of over 60% in size
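Huh7 cells stably carrying a Rab9 promoter-luciferase reporter, 1500 cells per well in OP-MEM I with 10% FBS, treated with compound 24 hours at 37C. Luciferase activity read by luminescence after 10 minutes with Amplite reagent.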
FLuc modulator – counter-screen for miR-21 project: firefly luciferase inhibitors or activators. P08659. purified FLuc, Km substrates, luminescence inhibition. Potency, µM (series often up to 57.5 µM), inactives show at the highest dose activity change, negative = inhibition, hits mostly inhibitors. 6.9% of 360,000 active;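 further: plate controls were vehicle for no effect and reference inhibitor for full effect; nearly all actives have a fitted effect of over 55% in size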
Target sequence (P08659 whole entry, looked up): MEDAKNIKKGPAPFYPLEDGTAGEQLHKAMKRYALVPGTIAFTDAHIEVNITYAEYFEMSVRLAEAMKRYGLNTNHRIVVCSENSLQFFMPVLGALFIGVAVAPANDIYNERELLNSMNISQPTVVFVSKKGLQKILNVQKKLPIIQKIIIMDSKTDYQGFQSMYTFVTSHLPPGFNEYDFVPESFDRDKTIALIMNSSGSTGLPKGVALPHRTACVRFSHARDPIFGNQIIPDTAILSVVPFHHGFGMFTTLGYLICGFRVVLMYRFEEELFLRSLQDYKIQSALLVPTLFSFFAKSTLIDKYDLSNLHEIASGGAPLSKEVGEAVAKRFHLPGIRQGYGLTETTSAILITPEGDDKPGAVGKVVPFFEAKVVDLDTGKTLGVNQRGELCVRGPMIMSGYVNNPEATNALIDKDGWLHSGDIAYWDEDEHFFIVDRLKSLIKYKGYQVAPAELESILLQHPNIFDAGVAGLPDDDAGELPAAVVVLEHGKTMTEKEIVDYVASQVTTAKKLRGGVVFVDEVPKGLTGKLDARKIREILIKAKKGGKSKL
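Purified P. pyralis luciferase (10nM final) with 10uM D-luciferin and 10uM ATP (Km levels) in 50mM Tris acetate pH 7.5, 10mM Mg acetate, 0.01% Tween-20, 0.05% BSA; qHTS 6-point titration, ~60 µM downward; luminescence read.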
ELG1 genotoxic – induces genotoxicity in HEK293T cells with luciferase-tagged ELG1 | HEK293T ELG1-luciferase reporter, luminescence, 16 h | Potency, µM (doses to about 46 µM), inactives show at the highest dose activity change, positive = activation, most hits filed as activators | 1.3% of 330,000 active; further: % of control where 0% means no effect; nearly all actives have a fitted effect of over 60% in size
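Quantitative HTS format in 1536-well plates. HEK293T ELG1-luciferase reporter cells receive test compound and are incubated 16 hr at 37 °C, 5% CO2; ONE-Glo added, 30 min room temperature, then luminescence read.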
An asterisk follows results filed as active; ? = inconclusive; . = no result shown; [ ] = another dose, or the depositor's remark. The call rests on the fitted dose curve; in most records, active means well fitted curve in the direction sought with a large enough effect; inconclusive means small, poorly fitted or top-dose-only effect, or another doubt; inactive means no such curve, though single readings can be large; an effect the other way counts as inactive or inconclusive. Potency means the concentration at half of the fitted maximal effect.

SMILES | SMN2 splice enh | NPC1 promoter act | Rab9 prom act | FLuc modulator | ELG1 genotoxic
COCC(=O)N1CCC2(CC1)CCN(c1cccc(-c3ccccc3)c1)CC2 | -27% | . | . | . | .
CSc1nc2ccc(NS(=O)(=O)c3ccc4c(c3)OCCO4)cc2s1 | -34% | -3% | -2% | -10% | -13%
O=C(COc1ccccc1-c1ccccc1)NCc1cccc(Cl)c1 | . | -3% | -4% | 0% | -2%
N#Cc1ccccc1CSc1ccccn1 | 11% | 0% | -3% | -10% | 3%
Cc1nnc(SCC(=O)c2ccc(C(C)C)cc2)s1 | 5% | 29% | ? | 9.5µM* | 10%
O=c1c2ccccc2sn1-c1cc(S(=O)(=O)N2CCOCC2)ccc1N1CCOCC1 | 4% | 1% | 11% | 4.8µM* | -3%
Cc1c(Cl)cccc1NC(=O)C1COc2ccccc2O1 (configuration not stated) | . | 0% | -3% | 3% | 0%
CCOC(=O)C1CCN(C(=O)COC(=O)/C=C/c2ccccc2)CC1 | . | . | . | . | -2%
CC(=O)Nc1nc(C2COc3ccccc3O2)cs1 (configuration not stated) | 4µM* | 1.3µM* | 0.56µM* | 4.8µM* | 0.65µM*
COc1cc(/C=N/N=C(N)N)ccc1OCc1ccc(Cl)cc1 | 21% | ? | ? | 3µM* | 9.2µM*
CCOc1ccccc1N=Nc1c(C)[nH]n(-c2ccccc2)c1=O | . | 10% | 9% | -15% | -1%
Cn1cccc1/C=N/NC(=O)c1ccn[nH]1 | 26% | 11% | 23% | ? | 17%
Fc1cc(F)c2nc(N3CCCCC3)sc2c1 | ? | ? | 27% | 15µM* | ?
CCN(CC(=O)Nc1c(F)cccc1F)C(=O)C1CCN(C(=O)Nc2ccccc2)CC1 | . | -2% | -1% | 0% | 2%
O=C(/C=C/c1ccc(O)cc1)c1ccccc1 | . | 3% | ? | 2.7µM* | ?
Fc1ccc(OCc2nnc(-c3ccccc3Br)o2)c(Cl)c1 | . | ? | 2.5µM* | 9.5µM* | 2.3µM*
O=C(O)CN1C(=O)/C(=C/c2ccccc2Cl)Oc2ccccc21 | . | -4% | -1% | ? | -3%
CC(C)(C)C(=O)Nc1ccc(C(=O)COC(=O)C2CC2)cc1 | . | ? | 3.5µM* | 7.6µM* | 11%
O=C(O)c1ccc(/C=N/Nc2nc3ccccc3[nH]2)cc1 | . | 13% | 9% | ? | -1%
Cc1ccccc1/C=c1\s/c(=C\C(=O)C(C)(C)C)[nH]c1=O | -15% | -1% | -1% | 17µM* | -11%
CC1CCc2nc(NC(=O)c3ccc(N4C(=O)CCC4=O)cc3)sc2C1 (configuration not stated) | . | 4% | 14% | 9.5µM* | -10%
O=C(COC(=O)c1ccc(Cl)s1)c1cc2ccccc2o1 | 22% | 4% | 2% | 24µM* | 2%
O=C(COc1ccc([N+](=O)[O-])cc1)NNC(=O)Nc1cccc(F)c1 | . | -3% | 0% | -2% | 3%
C/C(CC(=O)Nc1ccc(Cl)c(C(F)(F)F)c1)=N\NC(=O)c1ccccc1O | 10%[1.84 µM] | 1% | -1% | 17µM* | -6%
Cc1ccc(OCn2c(=O)sc3ccccc32)cc1 | ? | ? | ? | 24µM* | 16µM*
SMILES | SMN2 splice enh | NPC1 promoter act | Rab9 prom act | FLuc modulator | ELG1 genotoxic
COc1cccc2sc(Nc3nnc(-c4cccs4)o3)nc12 | 14µM* | 4µM* | 1µM* | 4.8µM* | ?
COc1ccc(/C=N/NC(=O)COc2cc(C)cc(C)c2)cc1COC(C)=O | -1% | -5% | -2% | 1% | 0%
CC(C)[C@H](NC(=O)c1ccccc1F)C(=O)OCC(=O)NC1CC1 | . | . | . | . | 1%
Cc1cccc(C)c1NC(=O)CN1C(=O)C2CC=CCC2C1=O (configuration not stated) | . | -2% | -3% | 5% | 3%
COc1ccc(SCCN2CC[C@@H](C)CCC2=O)cc1 | . | 15% | 18% | ? | 7%
Cc1[nH]n(-c2ccccc2)c(=O)c1N=Nc1cccc(C(=O)O)c1 | . | ? | 1.1µM* | 0.27µM* | ?
CC1=C(C)Cc2c(OC(=O)c3ccccc3)ccc(OC(=O)c3ccccc3)c2C1 | . | 1% | -1% | 0% | 0%
NC(=O)N/N=C/c1cc(Br)ccc1OC(=O)c1ccccc1 | 8% | -2% | -2% | -8% | 1%
O=[N+]([O-])c1ccc2c(c1)nnn2-c1ccccc1 | . | 2% | -1% | -1% | 5%
OCC(O)/C=N/Nc1nc(N2CCCCC2)nc(N2CCCCC2)n1 (configuration not stated) | 15% | -5% | -5% | 0% | -7%
COc1ccc(-c2noc(N3CCCC(C(=O)Nc4ccc(C(C)=O)cc4)C3)n2)cc1 (configuration not stated) | . | 23% | 27% | 11µM* | 3%
O=C(Nc1ccc(Cl)cc1)C1C2CCCCC21 (configuration not stated) | . | 4µM* | 4µM* | 4.8µM* | ?
O=C(/C=C\NCC(=O)c1ccccc1)c1ccc(F)cc1 | -14% | 20% | 26% | 13µM* | 10%
CC(C)(C)c1ccc(-c2conc2N)cc1 | 18µM* | ? | 2.5µM* | 2.7µM* | 12%
Cc1ccc(C(=O)/C=C2/NC(=O)CS2)cc1 | 20µM* | 25% | ? | 6.7µM* | 17%
